Data published in PubChem BioAssay.
The list shows a part of the results. Activity calls are given as the source filed them.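 How the source made its calls: active means ratio signal rise beyond 5 SD above unstimulated control wells' mean, seen in both duplicate runs; inactive means the rest.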

molecular target: Short transient receptor potential channel 6 (Mus musculus) (UniProt Q61143); test: mouse TRPC6 channel activators, confirmation, HEK293 cells, membrane potential dye, duplicate (AID 488961); settings: HEK293-TRPC6 membrane potential dye fluorescence, FDSS, at 10 µM; active compounds read high;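 on activation: plate controls were buffer EC0 wells for no effect and acetylcholine ECmax response for full effect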
Sequence (Q61143 whole entry, looked up): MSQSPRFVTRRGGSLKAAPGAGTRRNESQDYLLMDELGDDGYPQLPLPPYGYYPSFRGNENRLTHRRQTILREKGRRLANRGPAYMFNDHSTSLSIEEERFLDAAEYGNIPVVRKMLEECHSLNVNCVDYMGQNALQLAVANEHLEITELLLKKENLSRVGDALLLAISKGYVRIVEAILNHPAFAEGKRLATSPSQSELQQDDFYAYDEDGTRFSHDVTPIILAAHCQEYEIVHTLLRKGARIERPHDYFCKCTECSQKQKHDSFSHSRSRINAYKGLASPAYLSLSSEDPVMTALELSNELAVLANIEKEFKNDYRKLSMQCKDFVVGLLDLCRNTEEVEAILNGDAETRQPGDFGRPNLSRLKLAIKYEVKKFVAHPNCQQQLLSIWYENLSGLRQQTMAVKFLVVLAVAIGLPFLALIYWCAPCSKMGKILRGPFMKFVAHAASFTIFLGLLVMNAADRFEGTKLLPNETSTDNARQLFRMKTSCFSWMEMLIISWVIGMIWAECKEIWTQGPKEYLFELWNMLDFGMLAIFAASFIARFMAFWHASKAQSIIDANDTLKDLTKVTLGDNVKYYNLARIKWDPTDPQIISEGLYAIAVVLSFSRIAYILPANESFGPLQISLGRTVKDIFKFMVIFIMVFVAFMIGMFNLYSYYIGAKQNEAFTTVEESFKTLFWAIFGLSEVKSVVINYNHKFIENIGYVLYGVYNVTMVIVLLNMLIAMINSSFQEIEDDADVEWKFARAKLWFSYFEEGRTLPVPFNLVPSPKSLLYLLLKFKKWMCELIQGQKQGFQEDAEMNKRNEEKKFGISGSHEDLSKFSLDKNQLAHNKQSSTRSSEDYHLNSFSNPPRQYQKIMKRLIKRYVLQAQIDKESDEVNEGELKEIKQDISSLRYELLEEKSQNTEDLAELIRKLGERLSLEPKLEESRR

| Structure (SMILES) | outcome | activation |
| --- | --- | --- |
| Cc1cccc(-[n+]2c(-c3cccc(Br)c3)[nH]c3nc4ccccc4nc32)c1 | inactive |  |
| N=c1c2c3c(sc2ncn1CCCN1CCOCC1)CCCCC3 | inactive |  |
| O=C1CN(C(=O)c2ccccc2F)C(c2ccc(F)cc2)c2cc(F)ccc2N1 (stereo unspecified) | inactive |  |
| COC(=O)c1c(NC(=O)c2ccc(S(=O)(=O)N3CCOCC3)cc2)sc2c1CCN(C(C)C)C2 | inactive |  |
| COc1ccc(Cl)cc1NC(=O)CCS(=O)(=O)c1cc2c(cc1C)NC(=O)CO2 | inactive |  |
| CCN1CCN(c2ccc([N+](=O)[O-])cc2C(=O)c2ccc(Cl)cc2)CC1 | inactive |  |
| N=c1c2c3c(sc2nc2n1CCCCC2)CCCC3 | inactive |  |
| CC(C)c1ccc(NC(=O)Cn2ncc3ccccc32)cc1 | inactive |  |
| Cc1nc(N=C(N)N)nc2c(C)cccc12 | inactive |  |
| Nc1c(C(=O)c2cccs2)sc2nsc(SCCN3CCCCC3)c12 | inactive |  |
| CCc1ccc(-c2cc(C(=O)NN3CCN(C)CC3)c3ccccc3n2)cc1 | inactive |  |
| C/C(=N\Nc1nc2ccccc2[nH]1)c1cccs1 | inactive |  |
| COc1ccc(-c2nnc(NC(=O)CS(=O)(=O)c3ccc(Cl)cc3)o2)c(OC)c1 |  | 46.5% (active) |
| CCCN(CCc1ccccc1)C1CCc2c(O)cccc2C1 (stereo unspecified) |  | 88.5% (active) |
| CCN1CCN(c2nc(Nc3cc(OC)ccc3OC)nc(Nc3cc(OC)ccc3OC)n2)CC1 | inactive |  |
| CCOc1ccc(/C(O)=C2/C(=O)C(=O)N(Cc3cccnc3)C2c2ccc(N(C)C)cc2)c(C)c1 (stereo unspecified) | inactive |  |
| CSCCC(NC(=O)c1ccc(=O)n(C)n1)c1nc2ccccc2[nH]1 (stereo unspecified) | inactive |  |
| COc1cc(CNCCN(C)C)ccc1OCc1c(F)cccc1Cl |  | 56% (active) |
| CCCc1cc(=O)oc2c(C)c(O)c(CN3CCCCC3)cc12 | inactive |  |
| CN1CCN(c2ccc([N+](=O)[O-])c(Sc3nc4ccccc4[nH]3)c2)CC1 | inactive |  |
| CN(C)c1ccc(/C=C2\NC(=S)N(Cc3ccccc3)C2=O)cc1 | inactive |  |
| Cc1c(CCOC(=O)CC23CC4CC(CC(C)(C4)C2)C3)sc[n+]1Cc1ccc([N+](=O)[O-])cc1 | inactive |  |
| CCCCc1nc(NCCN)c(C#N)c2c1CSC(C)(C)C2 | inactive |  |
| CCOC(=O)c1sc2nc(CSCC(=O)OCc3ccc(C(=O)OC)o3)[nH]c(=O)c2c1C |  | 134% (active) |
| O=[N+]([O-])c1ccccc1Nc1ccc(O)cc1 | inactive |  |
| CC(=O)c1cc(NC(=O)c2ccccc2)c(=O)oc1/C=C/N(C)C | inactive |  |
